Luciferase inh: firefly luciferase inhibition; 72,000 tested, 2.2% active; Potency, µM (highest dose often 57.1 µM), for inactives: at the highest dose activity change, negative = inhibition, actives largely listed as inhibitors; purified firefly luciferase, luminescence, 8 min; note: nearly all actives have a fitted effect of over 40% in size
Target sequence (P08659 whole entry, looked up): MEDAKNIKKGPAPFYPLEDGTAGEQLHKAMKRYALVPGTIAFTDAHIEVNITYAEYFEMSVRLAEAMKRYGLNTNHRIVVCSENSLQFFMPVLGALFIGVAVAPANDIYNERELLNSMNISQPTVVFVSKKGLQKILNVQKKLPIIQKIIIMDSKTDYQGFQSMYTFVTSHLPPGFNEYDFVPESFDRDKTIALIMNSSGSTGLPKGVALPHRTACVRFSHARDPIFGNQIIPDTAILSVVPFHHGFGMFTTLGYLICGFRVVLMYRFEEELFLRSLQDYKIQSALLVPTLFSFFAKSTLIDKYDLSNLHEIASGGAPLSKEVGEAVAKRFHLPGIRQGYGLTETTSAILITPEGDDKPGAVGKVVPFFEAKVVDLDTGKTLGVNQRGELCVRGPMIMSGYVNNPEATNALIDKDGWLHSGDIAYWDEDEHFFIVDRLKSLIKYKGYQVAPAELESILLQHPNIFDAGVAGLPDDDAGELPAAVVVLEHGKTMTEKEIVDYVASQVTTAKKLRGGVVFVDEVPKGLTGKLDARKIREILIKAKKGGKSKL
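Compounds were tested as concentration series (qHTS) against purified P. pyralis luciferase with luciferin and 10 uM ATP in 50 mM imidazole pH 7.2, 50 mM KCl, 7 mM MgCl2, 0.01% Tween 20, 0.05% BSA. Luminescence was read after 8 min at ambient temperature.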
p53ts 32C tox: p53ts cell cytotoxicity, permissive temperature. AID 924. H1299-p53A138V at 32C, ATP luminescence viability, 24 h. Potency, µM (top dose mostly 46.1 µM), inactives show at the highest dose activity change, negative = cytotoxicity, actives largely listed as cytotoxic. 130,000 tested, 0.93% active;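 note: 0% = DMSO and -100% = full killing by reference compound; nearly all actives have a fitted effect of over 55% in size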
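ATP-content luminescence (ATPlite) read-out after 24 h compound exposure at 32C in H1299-p53A138V cells (600/well). Tested up to 46 uM. Normalized to DMSO (0%) and 100 uM tamoxifen (100% killing); Hill-fit AC50.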
p53ts 39C tox: p53ts cell cytotoxicity, nonpermissive temperature; H1299-p53A138V viability at 39C, ATP luminescence, 24 h; AID 902; 130,000 tested, 1.5% active; Potency, µM (top dose mostly 46.1 µM), for inactives: at the highest dose activity change, negative = cell killing, actives largely listed as cytotoxic; note: nearly all actives have a fitted effect of over 55% in size
The depositor's hits bear a star; ? = inconclusive; . = not tested or not shown; [ ] = remark or other dose. Sampled rows, rich in hits. Any-hit rate of the full collection: about 2.6%. Calls come from the whole dose curve; as a rule, active = well fitted curve in the direction sought with a large enough effect; inconclusive = small, poorly fitted or top-dose-only effect, or another doubt; inactive = no such curve, though single readings can be large; an effect the other way counts as inactive or inconclusive. Unless noted, % is set by controls: 0 for no effect and ±100 for the full control effect; potency is the fitted concentration of half-maximal effect.

SMILES	Luciferase inh	p53ts 32C tox	p53ts 39C tox
COc1ccc(-c2cc(-c3ccc(OC)cc3)[nH]n2)cc1	16µM*	13%	7%
CCc1ccccc1NS(=O)(=O)c1ccc2oc(=O)c3ncn(C)c3c2c1	.	-15%	-10%
Cc1ccc(CSc2ncc(Cl)c(C(=O)NCc3ccccc3)n2)cc1	.	-8%	-21%
CC(=NCc1ccco1)c1c(O)n(C2CCCCC2)c(=O)[nH]c1=O	1%	9%	8%
O=C(Cn1ncc2c(=O)oc3ccccc3c21)Nc1cc(F)ccc1F	.	3%	6.3µM*
Cc1ccc(NC(=O)CSc2[nH]c(=O)ncc2C)cc1	.	0.1µM*	10µM*
CCn1cc2nc(SCc3ccc(F)cc3)n(Cc3ccc(Cl)cc3)c(=O)c2n1	.	-4%	13µM*
Cc1ccccc1C(=O)Nc1ccc(Br)cn1	13µM*	?	-26%
CCCCCCN(CCCCCC)C(=O)Cc1c(-c2ccc(Cl)cc2)[nH]c2ccc(Cl)cc12	2%	-2%	8%
CCCOC(=O)CN1C(=O)c2ccccc2C1=O	-1%	1%	8%
CCOc1ccc(-c2nonc2NC(=O)c2oc3c(C)c(C)ccc3c2C)cc1OCC	.	5%	-4%
CCOC(=O)c1c(C)nn(Cc2cccc(Cl)c2)c1N	2%	1%	-3%
COc1ccc(NC(=O)Nc2nnc(N3CCCCC3C)s2)cc1OC (centres undefined)	16µM*	8%	6%
NC(=O)c1ccc(-c2ncc(-c3ccccc3)o2)cc1	13µM*	?	20µM*
Cc1c(C(=O)N2CCCCCC2)c(S(=O)(=O)N(Cc2ccccc2)C(C)(C)C)c(C)n1C	.	-14%	?
COc1cc(C(=O)Nc2ccc3nc4n(c(=O)c3c2)CCCCC4)cc(OC)c1OC	.	-17%	?
O=C(O)CNC(=O)[C@H]1NC(C(F)(F)F)(C(F)(F)F)OC1(C(F)(F)F)C(F)(F)F	3%[11.4 µM]	5%[9.22 µM]	1%[9.22 µM]
COc1ccc(CN(Cc2ccco2)C(=O)COc2ccccc2OC)cc1	.	9%	-6%
CC1CCN(S(=O)(=O)c2ccc3c(c2)N(CC(=O)N(C)Cc2ccccc2)C(=O)CO3)CC1	.	5%	11%
C[N+](C)(C)CCC(=O)c1cccc2ccccc12	0%	13µM*	16µM*
O=C(CSc1nc2c([nH]c3ccccc32)c(=O)n1-c1ccc(Cl)cc1)NC1CCCCC1	.	4%	10µM*
CCCS(=O)(=O)c1ncc(Cl)c(C(=O)N2CCN(c3ccc(OC)cc3)CC2)n1	.	?	13µM*
CC(C)(C)NC(=O)c1oc2ccccc2c1NC(=O)c1ccc(F)cc1	.	-4%	-8%
OCCN(CCO)CC(O)Cn1c2ccccc2c2ccccc21 (centres undefined)	-1%	6%	2%
Cc1c(C(=O)NCc2cccc(F)c2)oc2c1-c1[nH]ncc1CC2	.	0%	-22%
SMILES	Luciferase inh	p53ts 32C tox	p53ts 39C tox
c1ccc(COc2ccc(OCCOCCn3cncn3)cc2)cc1	16µM*	?	?
COc1cccc(CNc2ccc(Br)cn2)c1O	5µM*	.	.
COc1ccc(-c2n[nH]c(C)c2-c2ccc(Cl)cc2)c(O)c1OC	-3%	13µM*	?
COC(=O)c1cc2occc2n1CC(=O)Nc1ccc(C(C)C)cc1	.	9%	-18%
COCC(=O)Oc1c(Sc2ccc(C)cc2)c(C)nn1C(C)(C)C	.	-4%	-27%
COC(=O)CN1C(=O)C(O)(CC(=O)c2ccc(C)cc2)c2cc(Br)ccc21 (centres undefined)	3%	-2%	-7%
CCOc1ccc(NC(=O)Cn2c(=O)n(-c3ccccc3)c(=O)c3c4c(sc32)CCCC4)cc1	.	-9%	-10%
Cc1cc(N2CCN(C)CC2)nc2ccc(NC(=O)Nc3ccc(F)cc3)cc12	.	-13%	?
CN(C(=O)CSc1nc2ccc(NC(=O)CCc3ccccc3)cc2s1)c1ccccc1	.	6%	?
Oc1[nH]c2ccccc2c1C=Nc1ccc2c(c1)OCCO2	4µM*	?	13µM*
CC(=O)OC1CCC2C3CCc4cc(O)ccc4C3CCC12C (centres undefined)	.	2%	3%
c1ccc(-c2nc3nonc3nc2-c2ccccc2)cc1	2%	?	13µM*
CC(C)(C)NC[C@H](O)c1cc(O)cc(O)c1	1%[25.5 µM]	4%[20.6 µM]	-1%[20.6 µM]
COc1ccc(-c2[nH]nc3nc(-c4cc(OC)c(OC)c(OC)c4)cc(C(=O)O)c23)cc1	.	-17%	?
CN1CCN(C(=O)c2nc3ccc(Cl)cc3[nH]2)CC1	.	4%	-5%
CCCn1c(=O)c2sccc2n2c(CCCC(=O)N3CCN(c4ccccc4OC)CC3)nnc12	.	7%	14%
Cn1nc(C(=O)N2CCN(c3ccccc3)CC2)c2c1-c1ccccc1SC2	.	22%	15%
CCOC(=O)c1cnc2c(-c3ccccc3)cnn2c1N	2.5µM*	10µM*	7.9µM*
COc1cccc(Cn2c(=O)c(C)nc3cnc(N(C)C)nc32)c1	0%[11.4 µM]	8%	-13%
C=CCSc1nnc(-c2cccnc2)o1	-1%	-4%	-1%
CCOC(=O)c1nn(-c2ccc3c(c2)CCN3C(C)=O)cc1O	10µM*	5µM*	4µM*
CC(C)Oc1ccc(CNC(=O)c2cccc(NC(=O)c3nsc4ccccc34)c2)cc1	.	-25%	-30%
O=C(NC1CCCC1)c1ccc(CSc2nc3cccnc3n2Cc2cccc(F)c2)cc1	.	-2%	.
N#Cc1c(C(F)(F)F)cc(-c2cccs2)nc1SCC(=O)Nc1cccc(Cl)c1	.	-2%	-5%
CCOC(=O)c1cccc(NC(=O)c2cnc3sc(N4CCOCC4)nn3c2=O)c1	.	-4%	-10%
SMILES	Luciferase inh	p53ts 32C tox	p53ts 39C tox
O=C(Cc1cc(=O)[nH]c(=O)[nH]1)NCCN1CCOCC1	7.9µM*	13µM*	?
c1ccc(Cn2nnc3c(N4CCCC4)ncnc32)cc1	2%	-14%	0%
COc1ccccc1N1CCN(c2ncccc2-c2nc(-c3ccc(Cl)cc3)no2)CC1	.	-10%	-20%
COc1ccc(C2C3=C(CCCC3=O)Nc3nc4ccccc4n32)c(OC)c1OC (centres undefined)	4%	22%	-8%
COc1cccc(/C=C/C(=O)Nc2ccc3nc(N4CCN(C)CC4)cc(C)c3c2)c1OC	.	?	13µM*
CCN1/C(=C/C(=O)c2ccco2)Sc2ccccc21	25µM*	-21%	?
COc1cccc(C(=O)NCC(c2ccc(N(C)C)cc2)N2CCOCC2)c1OC (centres undefined)	.	3%	14%
CN1CCN(CCCNC(=O)c2cnn(-c3ccccc3)c2C2CCN(C(=O)OC(C)(C)C)CC2)CC1	.	-9%	-2%
COc1cc(C(=O)NCCC2=CCCCC2)cc(OC)c1OC	1%	2%	3%
Cc1ccc(S(=O)(=O)/C=C\C#N)cc1	-7%	13µM*	13µM*
CCn1c(C(=O)N2CCCC(C(=O)NCCCOC)C2)cc2sccc21 (centres undefined)	.	11%	-5%
CC1=C(C(=O)Nc2ccc(C)cc2C)C(c2cc(Br)ccc2F)n2ncc(C(=O)Nc3ccc(C)cc3)c2N1 (centres undefined)	.	?	13µM*
O=C(CSc1ccccn1)Nc1ccc(Br)cn1	-1%	5%	6%
COc1ccccc1C(=O)Nc1cccc(-c2cn3ccsc3n2)c1	13µM*	-29%	-30%
CC1=C(c2ccc(F)cc2)S(=O)(=O)N=C1N1CCC(C(=O)NCCc2cccc(C)c2)CC1	.	10%	-22%
c1ccc2c(c1)oc1c(NCCN3CCOCC3)ncnc12	-1%	-6%	-3%
O=C(Cc1csc2nc(-c3ccc(F)cc3)cn12)NCc1ccccc1	.	-8%	-16%
c1ccc2nc(-c3nc4ccccc4o3)ccc2c1	1.3µM*	5µM*	5µM*
